Test results from PubChem BioAssay.
Several values for one entry are separate records, joined by “and”; a condition that tells them apart may be missing. Equal entries are not always repeated. Results filed as inconclusive are left out. Activity calls are given as the source filed them.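 Rule for the calls, unless noted: active = normalized viability below 100% at a tested concentration; inactive = the rest.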

Columns and labels:
[1] = growth inhibition of DIPG glioma cells, dose response, cell-based, SU-DIPG-XVII, MIPE5.0, CellTiter-Glo, qHTS (AID 1347060; cut-off not given, nearly all actives have AC50 up to about 26 µM;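 note: cells exposed to compound for 48 hours before viability readout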); conditions: SU-DIPG-XVII viability, CellTiter-Glo ATP luminescence
[2] = growth inhibition of DIPG glioma cells, dose response, cell-based, SU-DIPG-XIII, MIPE5.0, CellTiter-Glo, qHTS (AID 1347064; cut-off not given, nearly all actives have AC50 up to about 23 µM;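 note: cells exposed to compound for 48 hours before the viability read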); conditions: SU-DIPG-XIII viability, CellTiter-Glo ATP luminescence
[3] = viability loss in pontine glioma line – cell-based, SU-DIPG-XXV, MIPE5.0, CellTiter-Glo, qHTS, dose response (AID 1347065; cut-off not given, nearly all actives have AC50 up to about 26 µM;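 note: cells exposed to compound for 48 hours before ATP readout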); conditions: CellTiter-Glo ATP luminescence
[4] = JHH-DIPG-1 glioma cell viability, MIPE5.0 library, CellTiter-Glo luminescence, qHTS (AID 1347067; cut-off not given, nearly all actives have AC50 up to about 26 µM;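 note: cells exposed to compound for 48 hours before readout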); conditions: JHH-DIPG-1 glioma viability, CellTiter-Glo ATP luminescence
[5] = sensitizers of A549 cells to miR-34 induction, primary screen, imaging, A549 dox-inducible miR-34, nuclei and caspase counts (AID 1347080;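 active = compounds whose cell count with miR-34 switched on is under 0.7 times the count with it off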); conditions: A549 miR-34 inducible, Hoechst nuclei count, 48 h
[6] = modifiers of HSF1 nuclear foci, imaging, Selleck Cancer Library (AID 1347162; in the data active = plate-normalised HSF1 focus index below about 0.46); conditions: human cells, at 10 µM; SSMD: measured here: HSF1 foci SSMD mean; cell count: measured here: cell number; plate-normalised HSF1 focus index: stronger effect = lower value
[7] = survival rescue of mitochondrial mutant cells in low glucose, primary screen, MELAS cybrids, Rieske KO mouse fibroblasts, CellTiter-Glo (AID 1508586;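 active = mean z-score across replicates of 1.96 or higher in either the MELAS or the Rieske mutant cell line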;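 note: z relative to plate mean and SD of compound and empty wells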)
[8] = ovarian cancer cell viability with rucaparib, profiling panel, oncology-focused library, rucaparib conditional (AID 1508598); conditions: patient-derived ovarian cancer cells, CellTiter-Glo viability, 144 h, stronger effect = lower value
[9] = SU-DIPG-XXV glioma cell viability, MIPE5.0 library, qHTS (AID 1347068; cut-off not given, nearly all actives have IC50 up to about 30 µM;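 note: cells exposed to compound for 48 hours before viability readout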)
[10] = stronger effect = lower value, cell number ratio, induced over uninduced
[11] = measured here: relative caspase fold change +Dox/-Dox
[12] = measured here: total cells with miR-34 induction, stronger effect = lower value
[13] = measured here: total cells without miR-34 induction
[14] = MELAS cybrid survival, CellTiter-Glo 48 h, stronger effect = higher value
[15] = Rieske KO mouse fibroblast survival, CellTiter-Glo 72 h

COc1cc(Nc2ncc(F)c(Nc3ccc4c(n3)NC(=O)C(C)(C)O4)n2)cc(OC)c1OC
active: AC50 [1] 1.18 µM | AC50 [2] 1.86 µM | AC50 [3] 1.32 µM | AC50 [4] 5.9 µM | viability ([8]; at 0.000305 µM, OCI-P5x cells, with rucaparib 20 µM, 100% = cells with rucaparib alone) 83% | viability ([8]; at 0.000305 µM, OCI-P5x cells, without rucaparib) 96.3% | viability ([8]; at 0.00122 µM, OCI-P5x cells, with rucaparib 20 µM, 100% = cells with rucaparib alone) 82.7% | viability ([8]; at 0.00122 µM, OCI-P5x cells, without rucaparib) 86.9% | viability ([8]; at 0.00488 µM, OCI-P5x cells, with rucaparib 20 µM, 100% = cells with rucaparib alone) 78.5% | viability ([8]; at 0.00488 µM, OCI-P5x cells, without rucaparib) 95.2% | viability ([8]; at 0.0195 µM, OCI-P5x cells, with rucaparib 20 µM, 100% = cells with rucaparib alone) 70.2% | viability ([8]; at 0.0195 µM, OCI-P5x cells, without rucaparib) 74.2% | viability ([8]; at 0.0781 µM, OCI-P5x cells, with rucaparib 20 µM, 100% = cells with rucaparib alone) 59.3% | viability ([8]; at 0.0781 µM, OCI-P5x cells, without rucaparib) 55% | viability ([8]; at 0.313 µM, OCI-P5x cells, with rucaparib 20 µM, 100% = cells with rucaparib alone) 46.3% | viability ([8]; at 0.313 µM, OCI-P5x cells, without rucaparib) 50% | viability ([8]; at 1.25 µM, OCI-P5x cells, with rucaparib 20 µM, 100% = cells with rucaparib alone) 81.5% | viability ([8]; at 1.25 µM, OCI-P5x cells, without rucaparib) 99.3% | viability ([8]; at 5 µM, OCI-P5x cells, with rucaparib 20 µM, 100% = cells with rucaparib alone) 79% | viability ([8]; at 5 µM, OCI-P5x cells, without rucaparib) 96.9%
1520 and 950: cell count [5, 13]
1550 and 1090: cell count [5, 12]
0.0101 and 0.0182: z-score [7, 15]
0.841 and 0.707: fold change [5, 11]
2.8: SSMD [6]
inactive: fold change [5, 10] 1.02 and 1.15 | plate-normalised HSF1 focus index [6] 1.18 | z-score [7, 14] -0.458 and -0.514 | viability ([8]; at 0.000305 µM, OCI-C5x cells, with rucaparib 10 µM, 100% = cells with rucaparib alone) 109% | viability ([8]; at 0.000305 µM, OCI-C5x cells, without rucaparib) 101% | viability ([8]; at 0.00122 µM, OCI-C5x cells, with rucaparib 10 µM, 100% = cells with rucaparib alone) 111% | viability ([8]; at 0.00122 µM, OCI-C5x cells, without rucaparib) 109% | viability ([8]; at 0.00488 µM, OCI-C5x cells, with rucaparib 10 µM, 100% = cells with rucaparib alone) 111% | viability ([8]; at 0.00488 µM, OCI-C5x cells, without rucaparib) 111% | viability ([8]; at 0.0195 µM, OCI-C5x cells, with rucaparib 10 µM, 100% = cells with rucaparib alone) 118% | viability ([8]; at 0.0195 µM, OCI-C5x cells, without rucaparib) 112% | viability ([8]; at 0.0781 µM, OCI-C5x cells, with rucaparib 10 µM, 100% = cells with rucaparib alone) 107% | viability ([8]; at 0.0781 µM, OCI-C5x cells, without rucaparib) 114% | viability ([8]; at 0.313 µM, OCI-C5x cells, with rucaparib 10 µM, 100% = cells with rucaparib alone) 112% | viability ([8]; at 0.313 µM, OCI-C5x cells, without rucaparib) 126% | viability ([8]; at 1.25 µM, OCI-C5x cells, with rucaparib 10 µM, 100% = cells with rucaparib alone) 116% | viability ([8]; at 1.25 µM, OCI-C5x cells, without rucaparib) 127% | viability ([8]; at 5 µM, OCI-C5x cells, with rucaparib 10 µM, 100% = cells with rucaparib alone) 122% | viability ([8]; at 5 µM, OCI-C5x cells, without rucaparib) 151%
7530: cell count [6]

c1ccc(Cn2c(-c3ccc(OCC(C4CCNCC4)n4c(-c5ccccc5)nc5ccccc54)cc3)nc3ccccc32)cc1 (stereo unspecified)
inactive: fold change [5, 10] 1.11 | z-score [7, 14] -0.583
-1.33: z-score [7, 15]
active: AC50 [1] 18.6 µM | AC50 [2] 20.9 µM | AC50 [3] 13.2 µM | AC50 [4] 16.6 µM | IC50 [9] 23.5 µM
0.359: fold change [5, 11]
5600: cell count [5, 12]
5040: cell count [5, 13]
